Results filed as inconclusive are left out. Activity calls are given as the source filed them. The call rests on the fitted dose curve; in most records, active means well fitted inhibition curve with a large enough effect; inconclusive means small, poorly fitted or top-dose-only effect; inactive means flat fitted curve, though single readings scatter.
Legend:
Test in all cases: qHTS profiling for inhibitors of Plasmodium falciparum proliferation (AID 504749); further: nearly all actives have a fitted effect of over 60% in size
Conditions in all cases: P. falciparum in erythrocytes, SYBR Green DNA, 72 h; series mostly up to 28.7 µM
[1] = tested on: 7G8
Procedure, shortened: (§1)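 Quantitative HTS: compounds pinned into medium, infected erythrocytes added (0.3% parasitemia, 2.5% hematocrit), 72 h culture at 37 C under 5% CO2. Saponin/Triton lysis with SYBR Green I, overnight RT, then fluorescence read.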

[2] = tested on: AA1029
Procedure, shortened: as §1

[3] = tested on: ATS95
Procedure, shortened: as §1

[4] = tested on: C2A
Procedure, shortened: as §1

[5] = tested on: CP211
Procedure, shortened: as §1

[6] = tested on: CP238
Procedure, shortened: as §1

[7] = tested on: CP252
Procedure, shortened: as §1

[8] = tested on: CP256
Procedure, shortened: as §1

[9] = tested on: CP262
Procedure, shortened: as §1

[10] = tested on: CP266
Procedure, shortened: as §1

[11] = tested on: CP268
Procedure, shortened: as §1

[12] = tested on: CP269
Procedure, shortened: as §1

[13] = tested on: CP315
Procedure, shortened: as §1

[14] = tested on: CP325
Procedure, shortened: as §1

[15] = tested on: CP329
Procedure, shortened: as §1

[16] = tested on: DIV17
Procedure, shortened: as §1

[17] = tested on: FAB9
Procedure, shortened: as §1

[18] = tested on: ICS
Procedure, shortened: as §1

[19] = tested on: JCK
Procedure, shortened: as §1

[20] = tested on: PC26
Procedure, shortened: as §1

Measured: Potency
Potency means the concentration at half of the fitted maximal effect.

C=C1CC[C@H](O)C/C1=C/C=C1\CCC[C@]2(C)[C@@H]([C@H](C)CCCC(C)C)CC[C@@H]12
active: [1] 11.2 µM | [18] 10 µM
inactive: all other assays above

Cc1c(C(=O)O)c(O)cc2c1C(=O)c1c(O)c([C@H]3O[C@H](CO)[C@@H](O)[C@H](O)[C@H]3O)c(O)c(O)c1C2=O
inactive: all assays above
